Source: PubChem BioAssay (National Center for Advancing Translational Sciences (NCATS))
Most compounds without a hit are left out; they make up all but 5% or so of the library.
Vaccinia Venus = vaccinia inhibition (Venus reporter). Vaccinia virus Venus reporter expression, fluorescence. Potency, µM (titrated, usually from 36.5 µM), for inactives: top-dose activity change, negative = inhibition, hits mostly inhibitors. hit rate 0.46% among 330,000; calls by dose curve; tested in A549 cells; note: potency is the fitted concentration of half-maximal effect; nearly all actives have a fitted effect of over 30% in size
Tb PYK inh = T. brucei pyruvate kinase inhibition; Q57TT1; TbPYK enzyme, Kinase-Glo Plus ATP luminescence, 45 min; Potency, µM (series often up to 76.8 µM), for the others: top-dose activity, negative = inhibition, actives largely listed as inhibitors; hit rate 0.12% among 410,000; note: potency is the fitted concentration of half-maximal effect; nearly all actives have a fitted effect of over 50% in size
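Assay buffer: 50 mM TEA pH 7.2, 100 mM KCl, 10 mM MgCl2, 0.05% BSA, 0.01% Tween-20. Pyruvate kinase from T. brucei plus substrate met compound, then ADP (130 uM final). Luminescence was read post 45 min RT.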
LmPK inh = LmPK (Leishmania mexicana) enzyme inhibition | Q27686 | purified LmPK, Kinase-Glo ATP luminescence, 1 h | Potency, µM (doses to about 57.5 µM), for inactives: top-dose activity change, negative = inhibition, actives largely listed as inhibitors | hit rate 0.37% among 290,000 | AID 1721; note: potency is the fitted concentration of half-maximal effect
Target sequence (Q27686 whole entry, looked up): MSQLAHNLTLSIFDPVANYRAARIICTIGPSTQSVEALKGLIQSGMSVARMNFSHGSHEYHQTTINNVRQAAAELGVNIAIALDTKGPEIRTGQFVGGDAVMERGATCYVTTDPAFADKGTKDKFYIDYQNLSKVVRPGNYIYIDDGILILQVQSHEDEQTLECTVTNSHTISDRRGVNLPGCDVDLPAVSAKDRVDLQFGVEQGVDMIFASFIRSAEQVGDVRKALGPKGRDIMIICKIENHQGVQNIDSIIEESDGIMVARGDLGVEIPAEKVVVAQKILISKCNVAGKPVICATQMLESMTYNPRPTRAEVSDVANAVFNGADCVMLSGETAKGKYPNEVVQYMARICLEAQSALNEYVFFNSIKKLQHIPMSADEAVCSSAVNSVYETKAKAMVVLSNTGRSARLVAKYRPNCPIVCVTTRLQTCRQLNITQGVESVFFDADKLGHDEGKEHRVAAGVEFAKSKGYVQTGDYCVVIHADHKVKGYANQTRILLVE
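0.1 nM LmPK, 0.5 mM PEP, 0.1 mM ADP; 50 mM imidazole pH 7.2, 7 mM MgCl2, 50 mM KCl; 1 h RT. Kinase-Glo luminescence readout, normalized to no-enzyme (full inhibition) and uninhibited wells.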
HCMV antiviral = inhibitors of human cytomegalovirus; HFF cells, HCMV-luciferase reporter, 72 h; active compounds read low; activity change, negative = inhibition, % at 57.5 µM; hit rate 4.5% among 410,000; AID 1259415; in the data active = activity change below about -60%; inconclusive = no clear call, values can overlap the other calls; inactive = above about -39%
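Two compound doses tested in HFFs infected with HCMV-luciferase, MOI 1 PFU/cell, 72 h at 37C. Lysate luminescence read with OneGlo; data normalized against buffer-only and 10uM Salinomycin inhibitor controls.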
Vaccinia mCherry = inhibitors of vaccinia virus infection (mCherry reporter signal); AID 720579; hit rate 0.63% among 310,000; Vaccinia virus mCherry reporter infection, fluorescence; Potency, µM (top dose mostly 36.5 µM), for inactives: at the top dose activity change, negative = inhibition, actives largely listed as inhibitors; calls by dose curve; tested in A549 cells; note: potency is the fitted concentration of half-maximal effect; nearly all actives have a fitted effect of over 35% in size
* = called active by the depositor; i = inactive; ? = inconclusive; nt = no result shown; [ ] = dose if it differs, or a comment. Unless noted, calls come from the whole dose curve; as a rule, active = well fitted curve in the direction sought with a large enough effect; inconclusive = small, poorly fitted or top-dose-only effect, or another doubt; inactive = no such curve, though single readings can be large; an effect the other way counts as inactive or inconclusive. % is set by controls: 0 for no effect and ±100 for the full control effect.

SMILES	Vaccinia Venus	Tb PYK inh	LmPK inh	HCMV antiviral	Vaccinia mCherry
CNC(=O)c1cnc(-c2ccccc2)nc1-c1ccccc1	-12%	-1%	0%	-31	-15%
Cc1cccc(-n2c(C)nc3cc(C(=O)NCC4CCCO4)ccc32)c1 (stereo unspecified)	nt	-7%	-3%	-64*	nt
COc1ccc(S(=O)(=O)N2c3ccc(F)cc3CCC2C)cc1 (stereo unspecified)	nt	1%	nt	-78*	nt
C#CCn1cc(/C=N/Nc2nc3ccccc3[nH]2)c2ccccc21	?	-9%	4%	-69*	?
CCc1cc(C(=O)OCC(=O)NCCc2ccccc2)sc1C	-7%	-9%	nt	-85*	-3%
Cc1ccccc1OCC(=O)NNC(=O)c1ccc(-c2ccccc2)cc1	-13%	1%	3%	0	-12%
Cc1cc(=O)n2c(C(=O)Nc3ccc(C(=O)OC(C)C)cc3)c(C(=O)Nc3ccccc3)sc2n1	nt	-25%	-6%	-67*	nt
COc1ccc2c(=O)c(N3C(=O)c4ccccc4C3=O)coc2c1	nt	-4%	5%	-8	nt
O=C(c1ccc(CSc2nc3ccncc3[nH]2)cc1)N1CCCCCC1	-10%	2%	-26%	?	-19%
COc1ccc(/C=C/c2cc(-c3ccc(C)cc3)o[n+]2C)cc1	?	-6%	3%	-104*	?
O=C(NCc1ccccc1)C1=C[C@@H](c2csc3ccccc23)C[C@@H](OCCCCO)O1	-19%	-9%	-1%	-97*	i
CCOc1ccccc1CNCc1cccn1-c1nnc(N2CCN(c3ccccc3)CC2)s1	?	2%	nt	-98*	?
CC(=O)Nc1nc2ccccc2n1Cc1ccccc1Cl	?	6%	-6%	-96*	-3%
O=C1c2ccccc2C(c2nnnn2Cc2ccccc2)N1CCc1ccccc1F (stereo unspecified)	-1%	-4%	nt	12	-6%
O=C(O/N=C1/CCCc2occc21)c1ccccc1	3%	-6%	13µM*	-16	nt
CC(=O)Nc1ccc(C(C#N)c2ccccc2)cc1 (stereo unspecified)	-17%	-5%	2%	-23	i
CC(=O)Nc1nonc1-c1nc2ccccc2n1CC1CC1	-6%	3%	-9%	-67*	-10%
CCC(=O)c1ccc(O)c(CC=C(C)C)c1	-21%	-3%	1%	-64*	nt
COC(=O)c1ccc(C2C(C(=O)Nc3ccccc3C)=C(C)Nc3ncnn32)cc1 (stereo unspecified)	-8%	-12%	4%	44	nt
CCOC(=O)Cn1c(=O)n(C2CCCCC2)c2nc(-c3ccc(CC)cc3)nc(C(N)=O)c21	-21%	0%	nt	2	-16%
C#CCOCCOCCOCCNc1nc(N2CCN(C(=O)CCCCCCCCCCNC(=O)[C@H](CCCCN)n3cc(C[C@@H](C)CC)nn3)CC2)nc(N2CCN(C(=O)CCCCCCCCCCNC(=O)[C@@H]([C@H](C)O)n3cc(C)nn3)CC2)n1	7.9µM*	1%	nt	nt	11µM*
O=C(CN1CCN(Cc2ccc(F)cc2)CC1)NCCc1ccccc1	-15%	-2%	14%	-81*	-16%
O=C(C[n+]1cccc2ccccc21)c1ccc(NC(=O)c2ccccc2)cc1	nt	-7%	4%	-83*	nt
Cc1cc(C)c(C2=CC(=O)C[C@H](c3ccc4c(c3)OCO4)C2)c(C)c1	-13%	-2%	nt	-61*	?
Nc1ccc(Oc2cccc(Oc3ccc(N)cc3)c2)cc1	-3%	-1%	7%	-76*	-21%
SMILES	Vaccinia Venus	Tb PYK inh	LmPK inh	HCMV antiviral	Vaccinia mCherry
COC(=O)c1sccc1S(=O)(=O)N1CCN(c2cc(Cl)ccc2C)CC1	2%	-3%	nt	-14	-8%
CN(Cc1ccccc1F)c1nc(-c2cccs2)nc2ccccc12	0%	3%	0%	-60*	i
CCC(=O)NCc1nc2ccccc2n1Cc1ccccc1F	nt	-2%	0%	-99*	nt
CCN(CC)S(=O)(=O)c1ccc(O)c(C(=O)OCC(=O)N2c3ccccc3CC2C)c1 (stereo unspecified)	-18%	1%	1%	9	-19%
Cc1ccccc1-n1nnnc1-c1ccccc1	nt	-23%	2%	-35	nt
Cc1ccc(NC(=O)c2cc(NC(=O)c3ccco3)ccc2N2CCOCC2)cc1	nt	0%	-2%	9	nt
Nc1ncnc(Nc2ccccn2)c1[N+](=O)[O-]	-27%	-1%	0%	-27	-16%
CC(=O)c1cccc(NC(=O)c2sc(-n3nc(C)c(Cc4ccccc4)c3C)nc2C)c1	-21%	-9%	nt	-61*	-20%
COc1ccc(C2CC(c3cccs3)=NN2C(=O)c2ccccc2)cc1OC (stereo unspecified)	-5%	1%	-1%	-5	-12%
Cc1cc[n+](CC(=O)c2ccc(NC(=O)c3ccccc3)cc2)c2ccccc12	nt	-10%	0%	-97*	nt
C#CCOCCOCCOCCNc1nc(N2CCN(C(=O)[C@H](CCCCN)n3cc(C(N)CO)nn3)CC2)nc(N2CCN(C(=O)[C@H](CCC(=O)O)n3cc(C(N)Cc4ccc(O)cc4)nn3)CC2)n1 (stereo partly specified)	nt	nt	1%	nt	nt
COc1cc(-c2ccc3c(=O)c4ccccc4sc3c2)cc(OC)c1OC	14µM*	3%	nt	19	-33%
COc1ccc2[nH]c(=O)c(CN(CC3CCCO3)C(=S)Nc3ccccc3)cc2c1 (stereo unspecified)	-17%	5%	3%	-25	-3%
NC(=S)NC(=O)/C=C/c1ccccc1	?	2%	1%	-67*	?
COc1ccc(C(=O)/C(C#N)=N/Nc2ccc([N+](=O)[O-])cc2)cc1	?	1%	1%	-114*	?
Cc1ccc(S(=O)(=O)N2CCN(c3ncnc4sccc34)CC2)cc1	nt	-10%	0%	-85*	nt
CC1(C)CC(=O)C2=C(C1)NC1=C(C(=O)c3ccccc31)C2c1ccccc1 (stereo unspecified)	?	-3%	-1%	?	-21%
O=[As](O)(O)c1ccc(N=Nc2ccc(O)cc2)cc1	-9%	-2%	-7%	-80*	i
O=C(CCN1C(=O)/C(=C/c2ccccc2)SC1=S)NNC(=O)c1ccncc1	5%	-1%	1%	?	i
Cc1c(Cl)cccc1NC(=O)CSC(N)=O	-12%	2%	0%	-15	0%
NCC12CC3CC(C1)CC(c1ccc(Cl)cc1)(C3)C2	13µM*	-2%	-1%	-40	?
COc1cccc(C(=O)Nc2ccc3ccccc3c2)c1	-7%	3%	-1%	13	i
COc1ccc2sc(-c3ccc(S(C)(=O)=O)cc3)c(C(=O)NCCCN3CCCC3=O)c2c1	-1%	4%	nt	-20	i
COc1ccccc1NS(=O)(=O)c1ccc(C)c(C(=O)NC2=NCCS2)c1	nt	7%	nt	-13	nt
Cc1cccc2c(=O)cc(C(F)(F)F)[nH]c12	-10%	1%	1%	-5	-16%
CCOc1ccc(-c2ccc(NS(=O)(=O)c3cc(C)ccc3OC)cc2)nn1	-13%	2%	nt	-17	-4%
